{"source": "PubChem BioAssay (EPA / NIEHS)", "note": "Active and inactive are the calls of the source. How the source made its calls: active means hit-call score of the fitted dose curve at least 0.9, where 1 is the maximum; inactive means score below 0.9.", "data": [{"assay": "ATG_DR4_LXR_CIS: Attagene CIS-FACTORIAL HepG2 Assay for human Liver X Receptor (LXR), DR4 submotif (AID 2282929)", "details": "HepG2 Attagene DR4 cis-reporter, mRNA transcription; actives raise or lower the signal", "experimental": "ATG_CIS is a cell-based, multiplexed-readout assay that uses HepG2, a human liver cell line, with measurements taken at 24 hours after chemical dosing in a 24-well plate.ATG_DR4_LXR_CIS is one of 52 assay component(s) measured or calculated from the ATG_CIS assay. It is designed to make measurements of mRNA induction, a form of inducible reporter, as detected with fluorescence intensity signals by Reverse transcription polymerase chain reaction (RT-PCR) and Capillary electrophoresis technology.Data from the assay component ATG_DR4_LXR_CIS was analyzed into 1 assay endpoint. This assay endpoint, ATG_DR4_LXR_CIS, was analyzed with bidirectional fitting relative to DMSO as the negative control and baseline of activity. Using a type of inducible reporter, measures of mRNA for gain or loss-of-signal activity can be used to understand the reporter gene at the transcription factor-level as they relate to the gene NR1H2 and NR1H3. Furthermore, this assay endpoint can be referred to as a primary readout, because this assay has produced multiple assay endpoints where this one serves a reporter gene function. To generalize the intended target to other relatable targets, this assay endpoint is annotated to the nuclear receptor intended target family, where the subfamily is non-steroidal.\nHuman liver HepG2 cells are transiently transfected with multiple reporter transcription units (MRTUs) in 6-well plates using FuGene 6 reagent (Roche; 3 ml FuGene/1 mg DNA). The MRTU constructs are regulated by a cis-regulating element (promoter). […] A major difference between the CIS and TRANS system is that in CIS activities of endogenous TFs are measured, whereas the TRANS assay evaluates changes in activities of exogenous, chimeric NR-Gal4 proteins. […] At the end of 24 hour incubation, total RNA was isolated using TriZol reagent (Invitrogen). The isolated RNA is then reverse-transcribed using oligo(dT) primer and Mo-MLV reverse transcriptase (Invitrogen) with DNAse I (Ambion) treatment for 30 min. The one-tenth of the produced cDNA was amplified by PCR using Taq DNA polymerase (Invitrogen) and two reporter sequence-specific primers. The PCR products were fluorescently labeled by primer extension with 6-arboxyfluorescein (6-FAM) 5'-labeled reporter sequence-specific primer (2 min at 95 C, 20 s at 68 C and 10 min at 72 C) and these products were digested with 5U of HpaI (New England Biolabs) for 2h at 37 C. The fragments were purified using Qiaquick PCR columns (Qiagen), analyzed on an ABI 3130xL genetic analyzer (Applied Biosystems) with peak positions identified by using a set of X-rhodamine (ROX)-labeled MapMarker1000 molecular weight standards (BioVentures). The raw capillary electrophoresis data was processed using Attagraph software (Attagene).", "values": [{"smiles": "CCCCCCCCCCCCCCCCCC(=O)OCC(CC)CCCC", "note": "(stereo not given)", "outcome": "inactive"}, {"smiles": "CCCCCCCCCC=O", "outcome": "inactive"}, {"smiles": "ClCCCl", "outcome": "inactive"}, {"smiles": "NNc1nc(-c2ccc(N)cc2)cs1", "outcome": "inactive"}, {"smiles": "CC(C)(N)CO", "outcome": "inactive"}, {"smiles": "Nc1cc(N)cc(C(=O)O)c1", "outcome": "inactive"}, {"smiles": "O=Nc1ccc(Nc2ccccc2)cc1", "AC50": "25.3 µM (active)"}, {"smiles": "CC(CCO)CCCC(C)(C)O", "note": "(stereo not given)", "outcome": "inactive"}, {"smiles": "S=C(S)NCCNC(=S)S", "outcome": "inactive"}, {"smiles": "Cc1ccc(Nc2ccc(O)c3c2C(=O)c2ccccc2C3=O)cc1", "outcome": "inactive"}, {"smiles": "CCCCCC(CO)CCC", "note": "(stereo not given)", "outcome": "inactive"}, {"smiles": "CC(=O)O[C@H](CC(=O)[O-])C[N+](C)(C)C", "outcome": "inactive"}, {"smiles": "Clc1cccc(Cl)n1", "outcome": "inactive"}, {"smiles": "CC(C)=CCO", "outcome": "inactive"}, {"smiles": "Clc1sc(Cl)c(Cl)c1Cl", "outcome": "inactive"}, {"smiles": "Cc1ccccc1C=O", "outcome": "inactive"}, {"smiles": "CCC/C=C/C=O", "outcome": "inactive"}, {"smiles": "CO[Si](C)(OC)c1ccccc1", "outcome": "inactive"}, {"smiles": "CC(C=O)Cc1ccc(C(C)C)cc1", "note": "(stereo not given)", "outcome": "inactive"}, {"smiles": "O=C(O)Cc1cccc2ccccc12", "outcome": "inactive"}, {"smiles": "OCc1cccnc1", "outcome": "inactive"}, {"smiles": "C=C(C)[C@@H]1CC[C@@H](C)C[C@@H]1O", "outcome": "inactive"}, {"smiles": "c1ccc2sc(SN(C3CCCCC3)C3CCCCC3)nc2c1", "outcome": "inactive"}, {"smiles": "CCCCc1ccc(N)cc1", "outcome": "inactive"}, {"smiles": "CC(=O)OCCOC(C)=O", "outcome": "inactive"}, {"smiles": "O=C(OCc1ccccc1)C(=O)OCc1ccccc1", "outcome": "inactive"}, {"smiles": "COc1cc(C=O)ccc1OC(=O)C(C)C", "outcome": "inactive"}, {"smiles": "CCC(C)CCCC(C)(C)O", "note": "(stereo not given)", "outcome": "inactive"}, {"smiles": "NC(=O)NC1NC(=O)NC1=O", "note": "(stereo not given)", "outcome": "inactive"}, {"smiles": "CC[C@]12CCCN3CCc4c(n(c5ccccc45)[C@@](O)(C(=O)OC)C1)[C@@H]32", "outcome": "inactive"}, {"smiles": "O=C(O)c1cccc(C(F)(F)F)c1", "outcome": "inactive"}, {"smiles": "CN(C)CCCN", "outcome": "inactive"}, {"smiles": "Cc1cccc(C)c1[N+](=O)[O-]", "outcome": "inactive"}, {"smiles": "CC(=O)O[C@]1(C(C)=O)CC[C@H]2[C@@H]3C[C@H](C)C4=CC(=O)CC[C@]4(C)[C@H]3CC[C@@]21C", "outcome": "inactive"}, {"smiles": "CCN(CC)c1ccc2c(-c3ccccc3C(=O)O)c3ccc(=[N+](CC)CC)cc-3oc2c1", "AC50": "130 µM (active)"}, {"smiles": "C=CCOC(=O)CCC1CCCCC1", "outcome": "inactive"}, {"smiles": "O=C(O)c1ccc(C(=O)O)cc1", "outcome": "inactive"}, {"smiles": "CC1CC(OC(=O)c2ccccc2O)CC(C)(C)C1", "note": "(stereo not given)", "outcome": "inactive"}, {"smiles": "Nc1cc([N+](=O)[O-])ccc1O", "outcome": "inactive"}, {"smiles": "COc1nc(C)nc(N)n1", "outcome": "inactive"}]}]}
